Measurements taken from PubChem BioAssay (NCATS).
Activity calls are given as the source filed them. Calls come from the whole dose curve; as a rule, active = well fitted curve in the direction sought with a large enough effect; inactive = no such curve, though single readings can be large or run the other way.

Target: Alpha-galactosidase A (Homo sapiens) (UniProt P06280)
Experiment: Counterscreen for Glucocerebrosidase Inhibitors: qHTS Assay for Human alpha-Galactosidase at pH 4.5 (AID 992)
Settings: purified enzyme, fluorogenic substrate; series mostly up to 76.9 µM
Procedure, shortened: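 Read-out is 4-methylumbelliferone fluorescence (365 nm excitation, 440 nm emission) after a pH 10 NaOH/glycine stop. Reactions held 2 nM enzyme and 80 uM substrate at pH 4.5 for 20 min at room temperature.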

Alpha-galactosidase A (Homo sapiens), sequence (P06280 whole entry, looked up): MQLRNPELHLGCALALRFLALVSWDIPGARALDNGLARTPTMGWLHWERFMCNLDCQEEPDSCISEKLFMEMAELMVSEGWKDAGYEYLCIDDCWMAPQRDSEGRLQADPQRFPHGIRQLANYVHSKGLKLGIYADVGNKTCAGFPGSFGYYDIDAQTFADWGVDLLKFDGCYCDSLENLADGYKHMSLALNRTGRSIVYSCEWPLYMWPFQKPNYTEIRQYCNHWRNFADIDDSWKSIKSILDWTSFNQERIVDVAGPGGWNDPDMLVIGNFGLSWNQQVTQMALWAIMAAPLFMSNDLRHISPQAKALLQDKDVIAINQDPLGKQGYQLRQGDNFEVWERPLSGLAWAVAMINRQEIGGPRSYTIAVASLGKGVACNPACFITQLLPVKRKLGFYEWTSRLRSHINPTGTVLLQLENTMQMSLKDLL

| Structure (SMILES) | outcome |
| --- | --- |
| Nc1ncnc2c1c(-c1ccc(Oc3ccccc3)cc1)cn2C1CCCC1 | inactive |
| Cn1ccnc1 | inactive |
| CC(C)(C)c1cc(/C=C(\C#N)C(N)=S)cc(C(C)(C)C)c1O | inactive |
| O=c1ccc2c(OCCCCc3ccccc3)c3ccoc3cc2o1 | inactive |
| NC(N)=NC(N)=Nc1cccc(Cl)c1 | inactive |
| O=C1NC(=O)c2cc(Nc3ccccc3)c(Nc3ccccc3)cc21 | inactive |
| Nc1nc2ccc(Cl)cc2c2nc(-c3ccco3)nn12 | inactive |
| COc1ccccc1N1CCN(CCCNc2c(C)c(=O)n(C)c(=O)n2C)CC1 | inactive |
| CCN(CC)CCCCCCCCOC(=O)c1cc(OC)c(OC)c(OC)c1 | inactive |
| CNC(=O)c1cc2c(cn1)[nH]c1ccccc12 | inactive |
| NC(N)=[N+]1CCc2ccccc2C1 | inactive |
| O=c1[nH]c2cc(Cl)ccc2c(O)c1-c1ccc(Oc2ccccc2)cc1 | inactive |
| NC/C=C\C(=O)O | inactive |
| Nn1nnc2ccccc21 | inactive |
| N#C/C(=C\c1ccc(O)c(O)c1)C(=O)NCCc1ccccc1 | inactive |
| [Li+] | inactive |
| CCCn1c(=O)c2[nH]c(-c3ccc(S(=O)(=O)O)cc3)nc2n(CCC)c1=O | inactive |
| O=C(O)C1=CC(=C(c2ccc(O)c(C(=O)O)c2)c2ccc(O)c(C(=O)O)c2)C=CC1=O | inactive |
| CN1CCN(c2nc3cc(C(F)(F)F)ccc3n3cccc23)CC1 | inactive |
| COCc1nc2c([nH]1)c(=O)n(C)c(=O)n2CC(C)C | inactive |

| Structure (SMILES) | outcome |
| --- | --- |
| O=C1Cc2c([nH]c3ccc(Br)cc23)-c2ccccc2N1 | inactive |
| Cc1nc(N=Nc2ccc(S(=O)(=O)O)cc2S(=O)(=O)O)c(COP(=O)(O)O)c(C=O)c1O | inactive |
| O=[N+]([O-])c1cccc2c(Br)[nH]nc12 | inactive |
| CCCCCCC/C=C\CCCCCCCCC(=O)O | inactive |
| CCN(c1nc(N)c(C(=O)N=C(N)N)nc1Cl)C(C)C | inactive |
| O=C(O)c1ccccc1Nc1ccccc1 | inactive |
| OC1(c2ccc(Cl)cc2)CCN(Cc2c[nH]c3ccccc23)CC1 | inactive |
| COc1ccc2c(c1)c(CC(=O)O)c(C)n2C(=O)c1ccccc1 | inactive |
| O=C(O)Cc1c[nH]c2ccc(O)cc12 | inactive |
| c1ccc2c(c1)CC(N1CCN(c3cccc4c3OCCO4)CC1)C2 | inactive |
| CC(=O)NCCc1c[nH]c2ccc(O)cc12 | inactive |
| N#CC(C#N)=C(N)/C(C#N)=C/c1ccc(O)cc1 | inactive |
| O=C(O)/C(=C/c1c(C(=O)O)[nH]c2cc(Cl)cc(Cl)c12)c1ccccc1 | inactive |
| Cn1c(=O)c2[nH]c(C3CCCC3)nc2n(C)c1=O | inactive |
| CC(C)(CO)Cc1cc(C(C)(C)C)c(O)c(C(C)(C)C)c1 | inactive |
| O=C(O)Cc1ccc(O)c(O)c1 | inactive |
| NC(=O)CNCCC(c1ccccc1)c1ccccc1 | inactive |
| Cc1cc2c(cc1Cl)N(C(=O)Nc1ccnc3ccccc13)CC2 | inactive |
| C/C(=C\c1ccc(C(=O)O)cc1)c1ccc2c(c1)C(C)(C)CCC2(C)C | inactive |
